Experimental data reported in PubChem BioAssay AID1347076 (National Center for Advancing Translational Sciences (NCATS), 2019).
The campaign covered roughly 400,000 compounds. About 13,000 (3.2%) were called active. Where a call stands in place of a potency, no number is given. Not shown: some 18% with an inconclusive outcome. This is one part of a sample in which actives are shown more often than they occur. The call rests on the fitted dose curve; in most records, active means well fitted cell-killing curve with a large enough effect; inconclusive means small, poorly fitted or top-dose-only effect, or effect the other way; inactive means flat fitted curve, though single readings scatter.

Experiment: qHTS assay for MDR1-selective chemotherapeutics: Primary screen using the drug-selected MDR subline cells KB-V1; further: nearly all actives have a fitted effect of over 60% in size
Conditions: KB-V1 MDR cells viability, CellTiter-Glo, 72 h; series mostly up to 46.1 µM
Procedure, shortened: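 KB-V1, DMEM (no phenol red) + 10% FBS; cpd pin-transferred, titration series; 72 h, 37 degrees C; CellTiter-Glo, luminescence. Data normalized, curve-fit.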
Potency means the concentration at half of the fitted maximal effect.

| Structure (SMILES) | Potency |
| --- | --- |
| NS(=O)(=O)c1ccc(NC(=O)C(=O)Nc2ccc3nc4n(c(=O)c3c2)CCCCC4)cc1 | inactive |
| CC(=O)c1c(C)oc2ccc(NS(=O)(=O)c3ccc(C(=O)O)cc3)cc12 | inactive |
| COc1cc(C)c(CN2CCN(C(=O)CCC(=O)c3ccc(C)s3)CC2)cc1OC | inactive |
| Nc1cc(N2CCCCCC2)c2nonc2c1[N+](=O)[O-] | 8.2 µM (active) |
| COc1ccc(OC)c(NC(=O)CN(C)CCOc2ccc(Br)cc2)c1 | inactive |
| CSc1ncnc2c1ncn2CCCNCc1cccs1 | inactive |
| CCc1ccccc1NC(=O)c1ccc2nc(CCc3ccccc3)oc2c1 | inactive |
| O=C(OCc1cc(=O)n2nc(C3CC3)sc2n1)c1ccccc1Cl | inactive |
| CNCC(O)CN1CCN(c2ccccc2OC)CC1 (centres undefined) | inactive |
| CCc1nc2ccc(C(=O)Nc3cc(-c4ccccc4)ccc3OC)cn2c1N(CC)CC(=O)N(C)C | inactive |
| COc1ccc(NC(=O)c2cc(=O)[nH]c3ccccc23)cc1S(=O)(=O)N1CCOCC1 | inactive |
| O=C(CSc1ccccc1)Nc1cc(Cl)ccc1Oc1ccccc1 | 18.4 µM (active) |
| Cn1c(=O)nc2n(-c3ccc(Br)cc3)c3cccc(Cl)c3cc-2c1=O | inactive |
| CC1(C)OC(=O)C2=C(C[C@@H](C3CCCCC3)O[C@@H]2c2ccc(Cl)cc2)O1 | inactive |
| CC(C)c1ccc(CC(=O)N2CCC2(C)C(=O)NS(=O)(=O)c2ccc(C(C)(C)C)cc2)cc1 (centres undefined) | inactive |
| C[C@@H]1CN([C@H](C)CO)C(=O)c2cc(-c3ccc(F)cc3)cnc2O[C@H]1CN(C)C(=O)c1ccc(F)cc1 | inactive |
| Cn1c(=O)[nH]c(=O)c2c1nc(CN(Cc1ccccc1)Cc1ccccc1)n2CCN1CCOCC1 | 6.51 µM (active) |
| COc1ccc(OCC(=O)Nc2cc(C)c(Cl)cc2OC)c([N+](=O)[O-])c1 | inactive |
| COc1ccc(C(=O)Cc2cnn(-c3ccccc3)c2)c(O)c1 | inactive |
| COc1ccc(C(C(=O)NC2CCCCC2)N(C(=O)Cc2c[nH]c3ccccc23)c2ccccc2)cc1OC (centres undefined) | 23.1 µM (active) |
| O=C(CCc1nc(CN2CCN(S(=O)(=O)c3ccc(F)cc3)CC2)no1)N1CCCCC1 | inactive |
| CC(C)Cn1cc(-c2cncc3nccn23)cn1 | inactive |
| CN(C)C(=O)c1cccc(-c2cnc3c(NC=O)cc(-c4ccc(C(=O)N5CCOCC5)cc4)cn23)c1 | inactive |
| CCN1CC(CN(C)Cc2nc(-c3ccc(Cl)cc3)no2)CC1=O (centres undefined) | 16.4 µM (active) |
| COc1ccc(NC(=O)CSc2nnnn2-c2cccc(OC)c2)cc1 | inactive |

| Structure (SMILES) | Potency |
| --- | --- |
| CC(Oc1ccc(Br)cc1)C(=O)NCC(c1ccco1)N1CCCCC1 (centres undefined) | 14.6 µM (active) |
| Cc1cccc(NC(=O)CSc2nc3c(oc4ccccc43)c(=O)n2-c2ccc(F)cc2)c1 | inactive |
| COc1ccc(OC)c(-n2nnc3c(sc4nc(C)c(Br)c(C)c43)c2=O)c1 | inactive |
| Cc1ccccc1S(=O)(=O)NC(=O)C1(C)CCN1C(=O)C1(c2ccccc2)CCCC1 (centres undefined) | inactive |
| Cc1ccc(C(=O)N2c3ncnn3C3(CCCCC3)[C@@H]3CCCC[C@@H]32)cc1 | inactive |
| CC1CCC2(CC1)NC(=O)N(CC(=O)NCc1ccco1)C2=O (centres undefined) | inactive |
| COc1ccc(Br)cc1C1CC(=O)Nc2c1c(C)nn2-c1nc(C)cc(C)n1 (centres undefined) | inactive |
| CNC(=O)c1ccc(-c2nc(CN3CCc4ccccc43)c(C)o2)cc1 | inactive |
| COc1ccc(Cl)cc1NC(=O)CCS(=O)(=O)c1ccc(Br)cc1 | inactive |
| CCCCNC(=O)C1CCCN(c2nnc(C)c3c(C)n(-c4ccc(Cl)cc4)nc23)C1 (centres undefined) | inactive |
| O=C(CSc1ccc(Cl)cc1)NC1CC1 | inactive |
| COc1ccc([C@H]2C[C@@H](n3cc(COC(=O)c4ccccc4)nn3)[C@H](O)CN2C(=O)c2cccs2)cc1 | inactive |
| CCc1ccc2oc(-c3ccc(C)c(NC(=O)/C=C/c4ccco4)c3)nc2c1 | inactive |
| COc1ccc2ncc3c(-c4ccc(C)c(C)c4)nn(CC(=O)NC4CCCC4)c3c2c1 | inactive |
| COc1cccc(C(=O)Nc2cccnc2)c1OC | inactive |
| O=C(CN1CCN(S(=O)(=O)c2ccc(Cl)s2)CC1)N1CCCCC1 | inactive |
| CCCCS(=O)(=O)c1oc(-c2cccs2)nc1S(=O)(=O)c1ccccc1 | inactive |
| COc1ccc(-c2nc3ccc(Br)cn3c2Cc2ccc(C)cc2)cc1OC | inactive |
| CC1CCN(C(=O)c2ccc(S(=O)(=O)Cc3cc(F)ccc3F)c([N+](=O)[O-])c2)CC1 | 14.6 µM (active) |
| CN(C)c1cccc(C(=O)Nc2nc3ccc(S(=O)(=O)NC(C)(C)C)cc3s2)c1 | 20.6 µM (active) |
| CCN1C(=O)[C@H]2[C@@H](c3ccc(C(F)(F)F)cc3)N[C@]3(CCCN(Cc4ccc(Br)cc4)C3=O)[C@H]2C1=O | inactive |
| COC(=O)c1ccc2nc(-c3cccc(Br)c3)c(Cc3ccc(OC)cc3C)n2c1 | inactive |
| CC(=O)c1ccc(N2CCN(C(=O)c3ccc(Cl)c(S(=O)(=O)NC4CC4)c3)CC2)c(F)c1 | inactive |
| O=C(Cn1nc(C(F)(F)F)c2c1CCCC2)Nc1ccc(Cl)cc1 | inactive |
| O=[N+]([O-])c1cc(S(=O)(=O)N2CCCC2)ccc1NN=C1CCCC1 | 16.4 µM (active) |

| Structure (SMILES) | Potency |
| --- | --- |
| COc1cccc(CNS(=O)(=O)c2ccc3c(c2)CC(C)N3C(C)=O)c1 (centres undefined) | inactive |
| COc1cc(C(=O)N2CCOC23CCN(Cc2ccccc2)CC3)cc(OC)c1OC | inactive |
| COc1ccccc1CNC(=O)c1cc(=O)c2ccccc2o1 | inactive |
| COc1ccc(C(CNC(=O)CSc2ccccc2)N2CCOCC2)cc1 (centres undefined) | inactive |
| c1ccc(C2c3[nH]c4ccccc4c3CCN2Cc2cccn2-c2cccnc2)nc1 (centres undefined) | inactive |
| CCCN(CC1COc2ccccc2O1)C(=S)Nc1ccc(C)cc1 (centres undefined) | inactive |
| CCOc1cccc(-c2nnc(SCC(=O)NC3CC3)n2C)c1 | inactive |
| O=C(CNC(=O)c1ccccc1)Oc1ccc([N+](=O)[O-])cc1 | inactive |
| COc1ccc(CCNC(=O)CSc2nc3[nH]ncc3c(=O)n2-c2cccc(C(F)(F)F)c2)cc1OC | inactive |
| COc1ccc(-c2cc(NCc3ccc(F)cc3)n3cnnc3n2)cc1 | inactive |
| O=S(=O)(NCCc1csc(-c2ccccc2)n1)c1cccnc1 | inactive |
| Brc1cccc[n+]1Cc1cccc(C[n+]2ccccc2Br)c1 | inactive |
| Cc1sc2ncnc(SCC(=O)NC3CCS(=O)(=O)C3)c2c1C (centres undefined) | inactive |
| COc1ccc(CCNC(=O)Nc2ccc3c(c2)c(=O)n(C)n3C)cc1OC | inactive |
| COc1ccc(C(C#N)=C2C=CC(=NO)c3ccccc32)cc1 | 1.3 µM (active) |
| Cc1cc(C)cc(NC(=O)CSCc2cnn(-c3ccccc3)c2-n2cccc2)c1 | 18.4 µM (active) |
| Cc1sc(NC(=O)c2ccc3ncsc3c2)c(C(N)=O)c1C | inactive |
| COc1ccc(C(=O)Oc2cc(/C=N/NS(=O)(=O)c3ccc(C)cc3)ccc2OC)cc1 | 14.6 µM (active) |
| COC(=O)c1ccc2nc(-c3ccc(Cl)cc3)c(Cc3cccc(F)c3)n2c1 | inactive |
| Cc1ccc(-c2n[nH]c(=S)n2/N=C/c2cc3c(cc2[N+](=O)[O-])OCO3)cc1 | 8.2 µM (active) |
| CCc1ccc(NC(=O)c2ccc(Cn3cc([N+](=O)[O-])cn3)cc2)cc1 | 4.61 µM (active) |
| O=C(Nc1ccccc1N1CCN(c2ccccc2)CC1)c1cccc(F)c1 | 11.6 µM (active) |
| CCCC(=O)N1CCN(c2nc3c(OC)ccc(C)c3s2)CC1 | inactive |
| N#Cc1c(-c2ccccc2)nc(SCc2cccc(C(F)(F)F)c2)[nH]c1=O | inactive |
| CCOC(=O)[C@]12CCC=C1N(Cc1cccc3ccccc13)C(=O)[C@H](CC(=O)NCc1cccc(C(F)(F)F)c1)C2 | 20.6 µM (active) |

| Structure (SMILES) | Potency |
| --- | --- |
| Cc1nc2c(-c3ccccc3)c(C)nn2c(C)c1CCC(=O)NCCc1ccccc1 | inactive |
| S=C(Nc1ccc(Br)cc1Cl)NC1CCN(Cc2ccccc2)CC1 | 11.6 µM (active) |
| COc1ccc(C(=O)Nc2onc3c2CCCC3)cc1 | inactive |
| CCCCN(C(C)=O)c1ccc2c(c1)C1CC2CCN1Cc1ccccc1 (centres undefined) | inactive |
| COc1ccc(C2=NN(C(=O)CSc3nnnn3C)C(c3ccco3)C2)cc1 (centres undefined) | inactive |
| Cc1c(Cl)cnc(NC(=O)COC(=O)c2ccc(S(=O)(=O)NCc3ccco3)cc2)c1Cl | inactive |
| CN(C(=O)COC(=O)CNC(=O)C12CC3CC(CC(C3)C1)C2)c1ccccc1 | inactive |
| Cn1c(=N)n(CC(O)c2cccs2)c2ccccc21 (centres undefined) | inactive |
| C[C@H]1CN([C@@H](C)CO)S(=O)(=O)c2ccc(Br)cc2O[C@H]1CN(C)C(=O)c1cnccn1 | inactive |
| CN(CC(=O)NCC(c1ccccc1)N1CCCC1)S(=O)(=O)c1ccc(Cl)cc1 (centres undefined) | 20.6 µM (active) |
| O=C(Nc1nnc(CCc2ccccc2)s1)C1CCCO1 (centres undefined) | inactive |
| CC(C)Nc1ncnc2c1nnn2Cc1ccccc1 | inactive |
| CN(c1ccccc1)S(=O)(=O)c1ccc(C(=O)N2CCN(c3ccccc3Cl)CC2)cc1 | inactive |
| O=C(COc1ccccc1F)NNC(=O)c1ccc(N2CCCCC2)c([N+](=O)[O-])c1 | 16.4 µM (active) |
| CN(c1ccccc1)S(=O)(=O)c1ccc(C(=O)NCCc2ccccc2)cc1 | inactive |
| CC(=O)Nc1cnc(-c2ccc(O)cc2C)cn1 | inactive |
| Cc1ccc(NC(=O)CNCc2ccccn2)cc1S(=O)(=O)N(C)C | inactive |
| Cn1cccc1/C=N/NC(=O)c1ccc(OC(F)(F)C(F)F)cc1 | inactive |
| COc1ccc2oc(-c3ccc(C)c(NC(=O)c4sc5ccccc5c4Cl)c3)nc2c1 | inactive |
| Brc1ccccc1C1N=C(c2ccccc2)NO1 (centres undefined) | inactive |
| CC(=O)Nc1ccc(C=CC(=O)c2ccc([N+](=O)[O-])cc2)cc1 | inactive |
| Cc1cc(=O)oc2cc(OCC(=O)Nc3nnc(C4CC4)s3)ccc12 | inactive |
| O=C(Nc1cccc(Cl)c1)c1csnn1 | inactive |
| N=C1C(c2nc3ccccc3s2)=C(O)CN1NC(=O)c1ccc([N+](=O)[O-])cc1 | 18.4 µM (active) |
